Shown are actives, neighbours in structure and some others; about 7.5% of the full set was active somewhere.
FLuc modulator = firefly luciferase modulation, counter-screen for miR-21 project; purified FLuc, Km substrates, luminescence inhibition; Potency, µM (highest dose often 57.5 µM), for the others: at the top dose activity change, negative = inhibition, hits mostly inhibitors; hit rate 6.9% among 360,000; AID 588342;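 note: plate controls were vehicle for no effect and reference inhibitor for full effect; nearly all actives have a fitted effect of over 55% in size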
Target sequence (P08659 whole entry, looked up): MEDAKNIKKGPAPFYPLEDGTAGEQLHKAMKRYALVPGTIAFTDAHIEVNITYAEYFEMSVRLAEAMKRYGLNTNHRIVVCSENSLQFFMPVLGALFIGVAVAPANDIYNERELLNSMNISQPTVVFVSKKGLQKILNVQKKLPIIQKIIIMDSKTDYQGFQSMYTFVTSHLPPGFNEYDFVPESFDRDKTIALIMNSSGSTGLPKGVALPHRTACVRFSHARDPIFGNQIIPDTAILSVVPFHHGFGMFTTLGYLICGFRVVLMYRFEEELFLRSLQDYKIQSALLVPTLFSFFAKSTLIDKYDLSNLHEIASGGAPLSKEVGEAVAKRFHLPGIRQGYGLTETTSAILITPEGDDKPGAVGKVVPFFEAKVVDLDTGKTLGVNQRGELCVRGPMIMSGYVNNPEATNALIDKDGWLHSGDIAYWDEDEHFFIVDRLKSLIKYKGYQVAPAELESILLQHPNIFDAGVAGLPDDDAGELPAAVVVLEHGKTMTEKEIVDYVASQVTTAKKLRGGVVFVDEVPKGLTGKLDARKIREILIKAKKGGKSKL
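Purified P. pyralis luciferase (10nM final) with 10uM D-luciferin and 10uM ATP (Km levels) in 50mM Tris acetate pH 7.5, 10mM Mg acetate, 0.01% Tween-20, 0.05% BSA; qHTS 6-point titration, ~60 µM downward; luminescence read.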
KinaseGlo FLuc = counter-screen: inhibitors of Kinase-Glo firefly luciferase. Q27757. Kinase-Glo luciferase, ATP luminescence, 8 min. Potency, µM (highest dose often 38.3 µM), for the others: at the highest dose activity change, negative = inhibition, actives largely listed as inhibitors. hit rate 0.28% among 200,000; note: % is set by controls: 0 for no effect and ±100 for the full control effect; nearly all actives have a fitted effect of over 60% in size
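Kinase-Glo luciferase light output from ATP and luciferin was measured with 10 uM ATP, within the enzyme's linear range. Buffer: 50 mM imidazole pH 7.2, 50 mM KCl, 7 mM MgCl2, 0.01% Tween 20, 0.05% BSA; luminescence read after 8 min at ambient temperature.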
ELG1 genotoxic = induces genotoxicity in HEK293T cells with luciferase-tagged ELG1 | HEK293T ELG1-luciferase reporter, luminescence, 16 h | Potency, µM (highest dose often 46 µM), without a hit: top-dose activity change, positive = activation, actives largely listed as activators | hit rate 1.3% among 330,000 | AID 504466; note: % of control where 0% means no effect; nearly all actives have a fitted effect of over 60% in size
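16 hr compound incubation (37 °C, 5% CO2) of HEK293T cells carrying luciferase-tagged ELG1; luciferase then measured by ONE-Glo luminescence after 30 min at RT.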
Rab9 promoter act = Rab9 promoter activation. AID 485297. Potency, µM (doses to about 9.22 µM), for inactives: at the top dose activation, negative = inhibition, usual class: activators. Huh7 Rab9 promoter-luciferase reporter, luminescence, 24 h. hit rate 2.8% among 320,000; note: % of control where 0% means no effect; nearly all actives have a fitted effect of over 60% in size
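Using Huh7 cells stably transfected with Rab9 promoter–luciferase, compounds were incubated 24 h at 37 °C, 5% CO2; luciferase luminescence was read 10 min after reagent addition.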
NPC1 prom act = NPC1 promoter activation | Potency, µM (highest dose often 9.22 µM), for inactives: top-dose activation, usual class: activators | hit rate 2.4% among 320,000 | Huh7 NPC1 promoter luciferase reporter, 24 h | AID 485313; note: % of control where 0% means no effect; nearly all actives have a fitted effect of over 60% in size
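Compounds in DMSO were transferred onto Huh7 NPC1-luciferase reporter cells pre-incubated 2 h; after 24 h at 37 °C, Amplite reagent was dispensed and luminescence recorded 10 min later.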
SMN2 splice up = enhancers of SMN2 splice variant expression | HEK293 SMN2-luciferase splicing reporter, luminescence, 30-36 h | Potency, µM (series often up to 46.1 µM), for inactives: at the top dose activity change, positive = activation, hits mostly activators | hit rate 2.8% among 210,000 | AID 1458; note: % of control where 0% means no effect; nearly all actives have a fitted effect of over 55% in size
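qHTS luciferase splicing reporter: luminescence rises when SMN2 exon 7 is included in transfected HEK293 cells. Compound exposure lasted 30-36 h at 37C, with 4.5 mM final sodium butyrate as control, followed by a ONE-Glo read.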
An asterisk follows results filed as active; ? = inconclusive; / = no result shown; [ ] = remark or other dose. Calls come from the whole dose curve; as a rule, active = well fitted curve in the direction sought with a large enough effect; inconclusive = small, poorly fitted or top-dose-only effect, or another doubt; inactive = no such curve, though single readings can be large; an effect the other way counts as inactive or inconclusive. Potency is the fitted concentration of half-maximal effect.

SMILES | FLuc modulator | KinaseGlo FLuc | ELG1 genotoxic | Rab9 promoter act | NPC1 prom act | SMN2 splice up
COc1ccc(/C(C)=N/NC(=O)CNC(=O)/C=C\c2ccccc2OC)c(OC)c1 | -7.8% | / | 0.3% | 4.9% | -9.8% | /
Cc1cccc(NC(=O)c2ccc(S(=O)(=O)N3CCC(C)CC3)cc2)n1 | -3.8% | / | -17.7% | -8.2% | -5.8% | /
Cc1cc(Br)ccc1NC(=O)C1CCN(S(=O)(=O)c2cnc[nH]2)CC1 | 0.0% | / | -0.1% | -0.2% | -2.7% | /
O=C(O)c1cc(N/N=C/c2cccnc2)ccc1Cl | 19µM* | / | 5.3% | 23.9% | 25.9% | /
COC(=O)[C@@]1(Cc2ccccc2-c2ccco2)C=C[C@H](C)[C@@H](c2ccccc2)N1C(=O)C(F)(F)F | / | -2.9% | / | / | / | 0.3%
COc1cc(OC)c2c(c1)OC1Cc3cc(OC)c(OC)cc3C2O1 (stereo not drawn) | / | -6.2%[7.66 µM] | / | / | / | -3.7%[9.22 µM]
COc1ccc(OC)c(NC(=O)[C@@H]2CCCN2C(=O)c2cccs2)c1 | 0.7% | -3.7% | 9.6% | -1.7% | -1.7% | 5.62µM*
Cc1ccc(CNC(=O)C2CCN(S(=O)(=O)c3ccc4[nH]c(=O)ccc4c3)CC2)cc1 | -4.2% | / | / | / | / | /
Cc1ccc(/C=C/C(=O)c2nc3ccccc3[nH]2)cc1 | 0.757µM* | -21.7% | 0.7% | 10.9% | -0.1% | ?
O=C(Nc1nnc(C2CCCCC2)s1)c1ccc(Br)s1 | ? | 2.6% | ? | 1.78µM* | 0.501µM* | 3.16µM*
N#Cc1nc(-c2cccc3ccccc23)oc1NCC#CCOC(=O)c1cccs1 | -19.6% | / | / | 2.4% | -0.8% | /
O=C(O)c1cc(O)ccc1N=Nc1ccccc1 | 1.4% | / | -3.3% | -2.5% | -5.8% | /
COc1ccc2nc(NC(=O)c3ccc(NC(=O)C4CCCO4)cc3)sc2c1 (stereo not drawn) | 9.53µM* | / | -10.3% | 18.4% | 21.3% | /
Nc1nnc(COc2ccc(Br)cc2Br)s1 | 8.49µM* | 12.2% | ? | ? | ? | ?
COc1ccc2cc(-c3nc(Cl)c4c5c(sc4n3)CCCC5)c(=O)oc2c1 | ? | / | / | / | / | 2.6%
CCc1ccc(Nc2nc(-c3cc4cccc(OC)c4oc3=O)c(CC)s2)cc1 | -12.0% | / | / | / | / | /
Cc1cc(C)cc(C(=O)N2CCC3(CC2)NCCc2[nH]cnc23)c1 | 3.2% | / | 1.5% | -2.4% | -1.7% | /
Oc1ccccc1/C=N/Nc1nccnc1Cl | 16.9µM* | ? | 13µM* | -17.3% | -25.2% | -86.3%
Cc1cccc(C(=O)OCC(=O)Nc2ccc3c(c2)OCCO3)c1O | ? | / | 10.6% | 12.1% | -3.4% | /
Clc1ccc(OCCn2cnc3ccccc32)c(Cl)c1 | 26.9µM* | -1.3% | ? | ? | ? | 21.0%
COc1ccccc1/C=C/C(=O)OCC(=O)c1c(N)n(C)c(=O)n(C)c1=O | -0.1% | -2.5% | 10.5% | -6.3% | -1.0% | -2.2%
COc1cccc(NC(=O)CSc2ccccn2)c1 | 15.1µM* | 11.5% | ? | ? | ? | ?
Cc1ccc(N2CC(C(=O)Nc3nnc(SCC(=O)N4CCOCC4)s3)CC2=O)cc1 (stereo not drawn) | 1.9% | / | 1.3% | -0.6% | -2.7% | /
Cc1cccc(N(O)C(=O)Nc2cccc(Cl)c2)c1 | 16.9µM* | / | ? | 28.2% | 23.5% | /
Cc1[nH]c(C)c2c(=O)n(-c3ccccc3)ncc12 | ? | -3.4% | 20.6µM* | ? | 17.6% | -0.4%
SMILES | FLuc modulator | KinaseGlo FLuc | ELG1 genotoxic | Rab9 promoter act | NPC1 prom act | SMN2 splice up
CCSc1nnc(NC(=O)CC)s1 | 0.2% | -0.4% | -3.2% | -5.2% | 0.2% | -4.8%
CCN(CC(=O)NCc1cccs1)C(=O)C(c1ccccc1)c1ccccc1 | 0.7% | / | -0.2% | -2.1% | 3.4% | /
O=C(c1cc(-c2ccccc2)nc2ccccc12)N1CCN(c2ccccc2O)CC1 | 10.7µM* | / | -22.0% | 23.6% | 10.8% | /
O=C(COC(=O)c1ccccc1F)NC1CCCC1 | 23.9µM* | / | 1.1% | -1.0% | -2.5% | /
O=C(Nc1nc2nccc(-c3ccccc3)n2n1)c1ccc(F)cc1 | 1.3% | -0.6% | 0.9% | 10.6% | -5.6% | -24.4%
COc1ccc(Oc2nccc(-c3ccccc3)c2C#N)cc1 | 12µM* | 0.9% | 10.4% | ? | ? | 8.4%
COc1ccccc1NC(=O)c1ccccc1-c1nc(-c2ccccc2OC)no1 | 10.7µM* | -8.5% | -7.5% | 7.8% | 5.2% | 18.4%
O=[N+]([O-])c1ccccc1-c1nc(-c2ccc(Br)o2)no1 | 3.01µM* | -3.2% | ? | 2.82µM* | 3.16µM* | 17.1%[1.84 µM]
O=C(COc1ccc(Br)cc1)Nc1ccc(-c2nnc(-c3ccco3)o2)cc1 | 0.7% | -1.4% | 13.4% | 2.24µM* | 3.98µM* | 8.91µM*
CCOC(=O)C(CC(=O)O)=C(c1ccccc1)c1ccccc1 | 1.8% | / | 1.2% | -0.3% | 8.7% | /
O=C(N/N=C/c1ccc(OC(=O)c2ccccc2Br)cc1)c1ccccn1 | 3.0% | / | 2.5% | -1.1% | 0.8% | /
Cc1ccccc1NC(=O)C(=O)Nc1ccccc1C | ? | / | ? | 0.891µM* | 1.26µM* | /
O=c1c(S(=O)(=O)c2ccccc2)cn(Cc2ccc(F)cc2)c2cc(N3CCCCC3)c(F)cc12 | -2.1% | / | / | / | / | /
O=C(/C=C/c1ccc(Cl)cc1Cl)N1CCc2ccccc21 | 0.601µM* | -23.1% | 6.51µM* | 0.794µM* | 1.58µM* | 2.51µM*
Cc1csc2ncc(C(=O)Nc3ccon3)c(=O)n12 | -8.0% | -1.6% | 5.1% | 12.3% | 12.6% | -3.5%
COc1cc(/C=C2/SC(=O)NC2=O)ccc1OCc1ccccc1 | ? | / | 10.0% | 10.5% | 1.9% | /
Cc1ccc(/C=N/NC(=O)c2cc(C)oc2C)cc1 | 4.26µM* | / | ? | 24.0% | 11.8% | /
Cc1ccc(-c2csc(N/N=C/C=C/c3ccccc3)n2)cc1 | -12.6% | -5.2% | -0.1% | -0.2% | -2.8% | 0.6%
CC(=O)c1ccc(NC(=O)CCOc2cc(C)ccc2C)cc1 | ? | / | ? | ? | 20.5% | /
